According to ChEMBL document CHEMBL3988442, “University of Dundee, Small-Polar-MMV Screening Library” (2021):
For some assays here: Potency and affinity values are given separately.

Legend:
Parameters in all cases: scale not given: direction of the effect not stated beside the values
[1] = target: Protein translocase subunit SecA (Escherichia coli (strain K12)) (UniProt P10408); experiment: Assay to Identify E. coli SecA ATPase Inhibitors; assay type: functional; settings: 30 µM
[2] = target: T1, Ubiquitin-activating enzyme e1, putative (Leishmania donovani (strain BPK282A1)) (UniProt E9BSI1); experiment: Leishmania donovani Ubiquitin Activating Enzyme (LdE1); assay type: functional; settings: 30 µM
T1 sequence (whole entry): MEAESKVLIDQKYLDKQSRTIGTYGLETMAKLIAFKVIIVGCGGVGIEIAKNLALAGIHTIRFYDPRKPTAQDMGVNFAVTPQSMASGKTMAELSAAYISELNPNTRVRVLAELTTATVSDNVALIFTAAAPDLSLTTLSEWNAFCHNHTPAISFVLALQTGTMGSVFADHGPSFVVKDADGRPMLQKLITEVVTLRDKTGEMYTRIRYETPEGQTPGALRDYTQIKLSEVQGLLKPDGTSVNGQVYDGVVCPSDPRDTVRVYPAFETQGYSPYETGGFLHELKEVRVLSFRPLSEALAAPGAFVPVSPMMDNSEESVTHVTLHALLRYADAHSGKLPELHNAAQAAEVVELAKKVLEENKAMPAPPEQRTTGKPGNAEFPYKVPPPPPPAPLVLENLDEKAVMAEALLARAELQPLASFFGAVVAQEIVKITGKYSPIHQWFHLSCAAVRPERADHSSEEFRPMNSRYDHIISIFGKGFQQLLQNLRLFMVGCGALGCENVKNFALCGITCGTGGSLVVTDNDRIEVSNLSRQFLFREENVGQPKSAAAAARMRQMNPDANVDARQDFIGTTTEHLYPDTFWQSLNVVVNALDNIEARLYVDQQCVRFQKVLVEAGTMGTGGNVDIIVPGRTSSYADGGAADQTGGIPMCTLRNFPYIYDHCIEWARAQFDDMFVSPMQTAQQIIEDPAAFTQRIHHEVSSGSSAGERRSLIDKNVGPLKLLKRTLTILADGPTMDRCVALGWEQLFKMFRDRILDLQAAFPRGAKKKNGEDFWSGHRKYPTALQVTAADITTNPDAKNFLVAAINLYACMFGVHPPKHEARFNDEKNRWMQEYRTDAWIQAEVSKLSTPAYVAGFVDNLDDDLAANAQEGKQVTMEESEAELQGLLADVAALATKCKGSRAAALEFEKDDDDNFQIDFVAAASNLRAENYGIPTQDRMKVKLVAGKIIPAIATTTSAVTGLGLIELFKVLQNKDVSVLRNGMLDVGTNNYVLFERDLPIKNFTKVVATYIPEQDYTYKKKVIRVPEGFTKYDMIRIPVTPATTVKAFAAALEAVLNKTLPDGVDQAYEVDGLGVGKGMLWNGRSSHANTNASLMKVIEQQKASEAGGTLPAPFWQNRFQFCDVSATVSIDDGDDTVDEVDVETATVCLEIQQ

[3] = target: AMP-activated protein kinase, AMPK (Homo sapiens) (UniProt P54646+O43741+P54619+Q9UGJ0+Q9Y478+Q13131+Q9UGI9); experiment: AMP-dependent Kinase enzyme assay. An in vitro enzyme assay that detects ADP turnover that is directly proportional to AMPK activity. This uses naive AMPK that is activated during the assay with MK-8722; assay type: functional; settings: 30 µM
[4] = target: Sialic acid-binding Ig-like lectin 9 (Homo sapiens) (UniProt Q9Y336); experiment: Hs-Siglec9 ALPHAscreen SOP 20170721; settings: 10 µM
Sialic acid-binding Ig-like lectin 9 (Homo sapiens), sequence (Q9Y336 whole entry): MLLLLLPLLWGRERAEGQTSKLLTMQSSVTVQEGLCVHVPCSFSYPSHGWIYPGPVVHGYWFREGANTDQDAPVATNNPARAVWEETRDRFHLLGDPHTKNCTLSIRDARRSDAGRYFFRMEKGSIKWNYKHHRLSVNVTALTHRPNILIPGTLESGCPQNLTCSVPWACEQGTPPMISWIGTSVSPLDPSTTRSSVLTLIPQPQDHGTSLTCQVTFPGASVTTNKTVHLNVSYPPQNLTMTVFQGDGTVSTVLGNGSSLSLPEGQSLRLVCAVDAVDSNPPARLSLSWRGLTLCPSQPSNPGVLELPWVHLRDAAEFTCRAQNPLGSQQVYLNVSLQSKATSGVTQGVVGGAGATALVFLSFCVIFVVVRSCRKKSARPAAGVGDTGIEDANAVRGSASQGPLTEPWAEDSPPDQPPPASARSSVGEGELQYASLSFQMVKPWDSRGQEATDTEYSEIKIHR

Trypanosoma cruzi = experiment: Trypanosoma cruzi phosphomannomutase and mannose-1-phosphate guanylyltransferase assay; assay type: functional; settings: 10 µM
[5] = target: T2, Arginase-2, mitochondrial (Homo sapiens) (UniProt P78540); experiment: in vitro enzyme assay to detect the production of urea directly proportional to the activity of Arginase II; assay type: functional; settings: 33.3 µM; further: in the data most compounds retested in dose-response had high values
T2 sequence (whole entry): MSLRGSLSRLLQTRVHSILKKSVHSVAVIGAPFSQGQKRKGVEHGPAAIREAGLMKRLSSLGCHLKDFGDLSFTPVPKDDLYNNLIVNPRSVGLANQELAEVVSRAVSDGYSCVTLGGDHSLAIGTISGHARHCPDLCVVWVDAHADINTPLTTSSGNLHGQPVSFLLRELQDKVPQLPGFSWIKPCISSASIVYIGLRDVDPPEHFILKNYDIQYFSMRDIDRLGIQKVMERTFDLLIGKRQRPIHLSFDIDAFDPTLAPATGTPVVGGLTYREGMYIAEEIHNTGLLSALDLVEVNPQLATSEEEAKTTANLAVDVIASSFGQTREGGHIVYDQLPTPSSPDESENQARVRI

[6] = target: T3, Proteasome subunit beta (Trypanosoma cruzi) (UniProt O96673); experiment: Trypanosoma cruzi proteasome chymotrypsin-like activity (TcProtChymo) assay.; further: in the data most compounds retested in dose-response had high values; assay type: functional; settings: 9.37 µM
T3 sequence (whole entry): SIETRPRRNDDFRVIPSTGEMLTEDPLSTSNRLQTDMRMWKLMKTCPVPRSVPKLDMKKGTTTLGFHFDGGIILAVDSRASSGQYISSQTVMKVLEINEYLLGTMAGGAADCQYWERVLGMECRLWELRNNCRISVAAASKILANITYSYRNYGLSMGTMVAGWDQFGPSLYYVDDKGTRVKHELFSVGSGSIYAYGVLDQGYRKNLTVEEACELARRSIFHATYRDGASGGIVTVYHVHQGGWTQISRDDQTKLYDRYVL

Homo sapiens = species on record: Homo sapiens; experiment: To identify inhibition of the IFN signalling (Jak-Stat) pathway via expression of an eGFP reporter gene under the control of an IFN-stimulated response element (ISRE) containing MxA promoter.; assay type: functional; settings: 30 µM
[7] = target: T4, Tyrosyl-tRNA synthetase, putative (Trypanosoma cruzi (strain CL Brener)) (UniProt Q4DSP6); experiment: Trypanosoma cruzi tyrosyl tRNA synthetase (TcYRS) _High Tyrosine SOP; assay type: functional; settings: 30 µM; further: in the data most compounds retested in dose-response had high values
T4 sequence (whole entry): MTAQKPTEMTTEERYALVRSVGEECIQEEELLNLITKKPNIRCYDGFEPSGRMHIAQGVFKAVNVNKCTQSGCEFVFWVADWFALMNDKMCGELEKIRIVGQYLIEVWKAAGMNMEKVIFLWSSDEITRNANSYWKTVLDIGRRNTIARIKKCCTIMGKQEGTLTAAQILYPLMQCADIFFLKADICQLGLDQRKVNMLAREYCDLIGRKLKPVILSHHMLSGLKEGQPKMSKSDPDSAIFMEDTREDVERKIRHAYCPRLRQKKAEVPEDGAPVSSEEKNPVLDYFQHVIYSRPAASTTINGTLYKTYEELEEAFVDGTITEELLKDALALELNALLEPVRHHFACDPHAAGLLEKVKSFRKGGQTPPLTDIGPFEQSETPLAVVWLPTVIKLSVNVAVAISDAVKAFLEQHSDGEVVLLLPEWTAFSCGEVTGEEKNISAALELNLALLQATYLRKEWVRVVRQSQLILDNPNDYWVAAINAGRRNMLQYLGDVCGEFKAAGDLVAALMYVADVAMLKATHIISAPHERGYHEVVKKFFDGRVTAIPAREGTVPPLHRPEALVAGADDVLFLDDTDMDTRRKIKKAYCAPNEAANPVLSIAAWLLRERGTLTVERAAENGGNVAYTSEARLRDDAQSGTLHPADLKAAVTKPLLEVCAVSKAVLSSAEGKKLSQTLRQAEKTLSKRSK

[8] = target: T4, Tyrosyl-tRNA synthetase, putative (Trypanosoma cruzi (strain CL Brener)); experiment: Trypanosoma cruzi tyrosyl tRNA synthetase (TcYRS) SOP; assay type: functional; settings: 30 µM
[9] = target: Chromo domain-containing protein 1 (Saccharomyces cerevisiae (strain ATCC 204508 / S288c) (Baker's yeast)) (UniProt P32657); experiment: ScCHD-1 Enzyme Inhibition Assay; assay type: functional; settings: 30 µM; further: in the data most compounds retested in dose-response had high values
Chromo domain-containing protein 1 (Saccharomyces cerevisiae (strain ATCC 204508 / S288c) (Baker's yeast)), sequence (P32657 whole entry, the tested form may be a part): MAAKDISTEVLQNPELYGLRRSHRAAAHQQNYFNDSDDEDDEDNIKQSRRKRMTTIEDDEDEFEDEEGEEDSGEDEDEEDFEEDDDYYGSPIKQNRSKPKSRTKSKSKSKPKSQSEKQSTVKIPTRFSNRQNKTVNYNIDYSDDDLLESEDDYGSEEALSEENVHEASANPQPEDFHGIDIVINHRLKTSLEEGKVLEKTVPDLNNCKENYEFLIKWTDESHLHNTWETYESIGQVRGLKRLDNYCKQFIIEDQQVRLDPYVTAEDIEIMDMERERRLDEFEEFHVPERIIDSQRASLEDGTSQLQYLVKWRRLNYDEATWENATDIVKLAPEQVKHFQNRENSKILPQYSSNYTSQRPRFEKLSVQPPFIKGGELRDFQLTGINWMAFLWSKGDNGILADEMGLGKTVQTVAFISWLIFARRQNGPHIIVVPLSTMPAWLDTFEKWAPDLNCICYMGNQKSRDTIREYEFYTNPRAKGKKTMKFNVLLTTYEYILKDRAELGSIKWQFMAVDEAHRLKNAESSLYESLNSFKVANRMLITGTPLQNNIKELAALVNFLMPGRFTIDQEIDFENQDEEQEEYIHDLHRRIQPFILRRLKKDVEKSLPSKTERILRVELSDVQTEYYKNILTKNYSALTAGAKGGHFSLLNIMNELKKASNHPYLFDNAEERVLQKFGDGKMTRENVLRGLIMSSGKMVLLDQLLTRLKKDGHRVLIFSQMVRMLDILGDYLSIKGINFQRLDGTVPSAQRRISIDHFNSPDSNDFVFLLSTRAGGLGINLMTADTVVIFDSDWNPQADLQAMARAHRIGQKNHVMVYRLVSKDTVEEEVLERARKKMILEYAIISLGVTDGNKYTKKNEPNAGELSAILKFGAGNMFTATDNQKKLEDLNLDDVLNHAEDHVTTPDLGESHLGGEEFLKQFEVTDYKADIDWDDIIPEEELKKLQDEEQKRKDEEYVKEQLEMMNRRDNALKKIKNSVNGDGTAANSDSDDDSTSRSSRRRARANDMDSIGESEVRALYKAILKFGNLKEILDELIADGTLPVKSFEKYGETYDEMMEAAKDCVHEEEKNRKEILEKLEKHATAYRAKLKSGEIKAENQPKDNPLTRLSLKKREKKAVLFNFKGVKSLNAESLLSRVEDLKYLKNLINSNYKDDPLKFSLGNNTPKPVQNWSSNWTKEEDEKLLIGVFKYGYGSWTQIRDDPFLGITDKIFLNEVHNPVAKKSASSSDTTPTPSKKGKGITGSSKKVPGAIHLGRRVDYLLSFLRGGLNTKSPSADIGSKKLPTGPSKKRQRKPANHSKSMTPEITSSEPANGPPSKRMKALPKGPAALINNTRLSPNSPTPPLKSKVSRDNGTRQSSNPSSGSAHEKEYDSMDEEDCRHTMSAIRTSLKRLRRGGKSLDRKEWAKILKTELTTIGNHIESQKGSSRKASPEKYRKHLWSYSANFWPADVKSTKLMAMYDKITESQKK

Protein translocase subunit SecA (Escherichia coli (strain K12)), sequence (P10408 whole entry): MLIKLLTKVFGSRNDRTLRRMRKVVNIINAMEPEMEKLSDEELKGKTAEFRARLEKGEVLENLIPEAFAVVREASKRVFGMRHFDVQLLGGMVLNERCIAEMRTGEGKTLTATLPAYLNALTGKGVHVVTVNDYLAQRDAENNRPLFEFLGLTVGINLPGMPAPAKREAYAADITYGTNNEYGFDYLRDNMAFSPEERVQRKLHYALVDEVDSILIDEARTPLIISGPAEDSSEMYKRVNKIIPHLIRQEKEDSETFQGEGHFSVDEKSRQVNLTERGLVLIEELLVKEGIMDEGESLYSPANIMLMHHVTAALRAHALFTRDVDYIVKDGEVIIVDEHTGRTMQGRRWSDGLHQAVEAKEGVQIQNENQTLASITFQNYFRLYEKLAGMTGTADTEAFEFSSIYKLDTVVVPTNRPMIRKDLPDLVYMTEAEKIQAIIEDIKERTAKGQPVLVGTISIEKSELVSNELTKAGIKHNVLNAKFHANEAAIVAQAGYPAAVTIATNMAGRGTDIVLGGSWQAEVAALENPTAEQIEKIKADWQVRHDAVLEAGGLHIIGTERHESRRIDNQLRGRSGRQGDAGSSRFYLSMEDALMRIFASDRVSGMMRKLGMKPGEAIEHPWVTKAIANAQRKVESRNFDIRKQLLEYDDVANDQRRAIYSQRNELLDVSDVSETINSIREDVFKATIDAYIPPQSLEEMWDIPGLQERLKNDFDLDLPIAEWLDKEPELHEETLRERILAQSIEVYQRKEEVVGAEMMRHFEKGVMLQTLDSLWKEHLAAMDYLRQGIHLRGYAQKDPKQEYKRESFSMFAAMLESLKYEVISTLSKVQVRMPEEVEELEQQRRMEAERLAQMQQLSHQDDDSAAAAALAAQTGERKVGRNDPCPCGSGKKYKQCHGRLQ

Compound	Percent Effect [1]	Percent Effect [2]	Percent Effect [3]	Percent Effect [4]	Percent Effect (Trypanosoma cruzi)	Percent Effect [5]	Percent Effect [6]	Percent Effect (Homo sapiens)	Percent Effect [7]	Percent Effect [8]	Percent Effect [9]
CC(C)COC(C)C(=O)NCc1ccc(OC(C)C)nc1 (configuration not stated)	-1.41%	15.6%	-0.374%	1.85%	2.84%	1.9%	11.1%	-12.7%	8.57%	25.9%	-24.5%
O=C(NCC1CCOC1)c1csc(-c2ccco2)n1 (configuration not stated)	-2.71%	13%	-3.93%	-0.826%	5.24%	-1.07%	13.8%	13.5%	7.77%	21.9%	-8.51%
CN1CCN(Cc2cscn2)CC(C(=O)N(C)C)C1 (configuration not stated)	-6.29%	18.7%	-6.4%	-0.543%	5.91%	-3.03%	3.44%	5.65%	8.51%	14.1%	-4.45%
Cc1cnn(CC2CCCN2C(=O)c2nccc3ccccc23)c1 (configuration not stated)	-3.25%	13%	4.54%	3.78%	-0.49%	-1.05%	6.39%	10.7%	0%	11.8%	-15.9%
N#Cc1ccc(CN2CCN(C(=O)C3CCC3)[C@@H]3CS(=O)(=O)C[C@@H]32)cc1	-4.22%	5.2%	3.66%	3.04%	-5.61%	-20.7%	8.98%	14.4%	4.3%	8.64%	-1.71%
CCN1CCN(c2ncc(-c3cc(C)no3)c(-c3ccoc3C)n2)CC1	-4.09%	12.2%	5%	3.93%	1.98%	-3.48%	6.4%	-1.91%	2.15%	6.49%	-24.9%
Cn1nc2c(cc1=O)CN(Cc1coc(-c3cccs3)n1)CC2	0.447%	16.2%	-166%	5.69%	4.81%	0.802%	-1.26%	-8.71%	-2.46%	3.7%	-4.95%
CCc1nnc2n1CCN(C(=O)c1csc(-c3cnn(C)c3)n1)C2	-4.14%	12.5%	-3.73%	15.8%	4.96%	8.39%	15.1%	0.753%	3.16%	7.69%	-5.68%
CCC(O)CN1CCN(C(=O)c2cccn2Cc2cccs2)CC1 (configuration not stated)	-3.15%	5.06%	1.52%	11.3%	-2.17%	0.38%	-3.03%	5.7%	4.43%	11.4%	-5.26%
O=C1CC(c2ccncc2)c2c(c(C(=O)O)cn2-c2ccc(F)cc2)N1 (configuration not stated)	-3.81%	12%	-34.9%	-1.44%	-3.14%	-3.35%	13.7%	4.82%	8.47%	15.4%	-5.97%
CCN(C)c1ncnc2c1CCN(C(=O)c1ccno1)CC2	-6.78%	13.3%	0.989%	3.39%	-4.05%	-46.4%	5.81%	-5.04%	4.17%	7.5%	-5.33%
Cc1nc(CN2C[C@@H]3CN(C(=O)c4ccnnc4)C[C@@H]3C2=O)cs1	-4.78%	5.41%	6.23%	4.54%	-0.684%	2.23%	11.6%	-22.8%	3.24%	7.69%	4.63%
CCc1nc(CN(C)CC2CCN(CC(C)O)CC2)no1 (configuration not stated)	-2.22%	0%	-8.55%	0.164%	9.46%	-2.86%	1.03%	-23.1%	2.65%	7.32%	-1.75%
CN1CCN(C(=O)Cc2cccc(F)c2)Cc2cccnc21	-3.84%	2.6%	-0.44%	1.15%	8.55%	-9.65%	-0.499%	6.92%	2.15%	3.7%	-6.06%
Cc1nc(C)c(C(=O)NCCNC(=O)Cc2ccccc2)s1	-3.47%	16.2%	-4.83%	1.88%	-4.36%	-2.4%	16.7%	11.2%	7.92%	18.3%	-2.99%
O=C1[C@H]2CC[C@H](CN(C3CSCCSC3)C2)N1Cc1cscn1	-0.514%	2.74%	6.23%	4.75%	-8.53%	-1.2%	18.4%	8.4%	8.33%	16.1%	1.67%
COc1cc(CNC(=O)NCCCF)cc(Br)c1OC	-5.95%	-2.67%	3.23%	-1.26%	-2.24%	0%	-0.174%	25.5%	1.64%	1.24%	1.39%
COc1ccc(C2=C(C)C(N3CCc4ccccc43)=NS2(=O)=O)cc1	-1.62%	20.8%	-4.65%	-5.53%	1.08%	3.23%	12.7%	9.51%	-1.06%	8.97%	-11.2%
Cc1nc(C2CCN(C(=O)c3ccc(=O)n(C)c3)CC2)c2sccn12	-2.51%	4.05%	3.65%	3.19%	1.58%	-3.02%	10.4%	3.58%	3.23%	6.49%	-13.8%
O=C(NCCN1CCNCC1)c1c(O)c2ccccc2[nH]c1=O	1.56%	12%	11%	-7.32%	-9.23%	-14.3%	20.1%	26.5%	0%	5.13%	-9.61%
CCN1CCOC(CNCc2ccccc2OCc2ccccn2)C1 (configuration not stated)	-2.71%	5.26%	-13%	-5.97%	-4.39%	3.24%	9.56%	9.07%	6.4%	13.6%	-8.14%
Cc1ccc2c(ccn2CCC(=O)O)c1	-4.82%	0%	0.269%	-0.473%	1.07%	-0.744%	-2.83%	11.2%	1.07%	3.7%	0.48%
